# Measurements as given in PubChem BioAssay (EPA / NIEHS).
# Several values for one entry are separate records, joined by “and”; a condition that tells them apart may be missing. Equal entries are not always repeated. Records with an inconclusive call do not appear. Activity calls are given as the source filed them. Rule for the calls, unless noted: active = hit-call score of the fitted dose curve at least 0.9, where 1 is the maximum; inconclusive = response in the unintended direction; inactive = score below 0.9.
# Columns and labels:
# [1] = TAMU_PeakParms_SingleDonor1434_Asystole: Texas A&M University (TAMU) 1.5-hr Human Induced Pluripotent Stem Cell (iPSC)-derived Cardiomyocytes Calcium (Ca+2) Flux Assay for Cardiotoxicity: Asystole (quiescence of beating) (AID 2284328)
# In short: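 Donor 1434 iPSC-cardiomyocytes exposed 90 min at 37C, 5% CO2, to 0.2, 1, 10 and 100 uM in 0.5% DMSO. Ca2+ dye fluorescence gave average peak frequency; POD is EC95, a 95% beat-rate drop versus controls.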
# [2] = test system: Brachyury (BRA) Protein Expression, Deisenroth Lab, TBXT (gene 6862); assay: CCTE_Deisenroth_DEVTOX-GLR_legacy_Bra: (Legacy) CCTE's DevTox GLR-Endo Assay Evaluation of Brachyury (BRA) Protein Expression, Deisenroth Lab (AID 2284329; active = hit-call score of the fitted dose curve at least 0.9, where 1 is the maximum; inactive = score below 0.9)
# In short: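 RUES2-GLR human pluripotent cells are differentiated for 48 h and receive two chemical exposures 24 h apart, at 10 concentrations from 1 nM to 200 uM. Cells are fixed, nuclei stained and imaged. Bra+ cells are those with mean Bra intensity over 5x BMAD above the pluripotent control median, expressed as a percentage of cell count, after subtracting the 0.2% DMSO control median.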
# [3] = CCTE_Deisenroth_DEVTOX-GLR_legacy_CellCount: (Legacy) Viability Assessment in CCTE's DevTox GLR-Endo Assay, Deisenroth Lab (AID 2284331; active = hit-call score of the fitted dose curve at least 0.9, where 1 is the maximum; inactive = score below 0.9); conditions: actives raise or lower the signal
# In short: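 Nuclei count by fluorescence high-content imaging (5 fields/well) after 48 h differentiation of RUES2-GLR cells. Two exposures, 24 h apart; 1 nM - 200 uM series; n=4. Bidirectional fit vs DMSO.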
# [4] = test system: SRY-box transcription factor 17 (SOX17) Protein Expression, Deisenroth Lab, SOX17 (gene 64321); assay: CCTE_Deisenroth_DEVTOX-GLR_legacy_Sox17: (Legacy) CCTE's DevTox GLR-Endo Assay Evaluation of SRY-box transcription factor 17 (SOX17) Protein Expression, Deisenroth Lab (AID 2284341; active = hit-call score of the fitted dose curve at least 0.9, where 1 is the maximum; inactive = score below 0.9); conditions: actives raise or lower the signal
# In short: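 RUES2-GLR human pluripotent cells, seeded 24 h, then differentiated 48 h in defined media with two chemical exposures 24 h apart (1 nM - 200 uM, 10 points). Sox17+ fraction from high-content fluorescence imaging; bidirectional fit versus 0.2% DMSO.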
# [5] = VALA_MIGHUV2_CellCount: Viability Assessment in the VALA Sciences human Umbilical Vein Endothelial Cell Migration (MIGHUV) Assay, Area of Scratch Wound after Recovery (AID 2284314)
# In short: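 Scratch-wounded HUVEC monolayers received test chemical within 30 min, 6-point concentration response in triplicate, 0.1 % DMSO vehicle. After 24 h wound recovery, fixed cells were Hoechst-stained and nuclei imaged; loss of signal versus DMSO indicates reduced viability.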
# [6] = VALA_MIGHUV2_Bcatenin: VALA Sciences human Umbilical Vein Endothelial Cell Migration (MIGHUV) Assay, Nuclear Translocation of beta-Catenin after Recovery (AID 2284315)
# In short: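 HUVEC (4000 cells/well) scratch-wounded, dosed within 30 min over 6 concentrations in triplicate, recovered 24 h. After fixation, Hoechst and anti-beta-catenin immunofluorescence imaged for nuclear CTNB. Gain of signal versus 0.1% DMSO.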
# [7] = VALA_MIGHUV2_WoundArea: VALA Sciences human Umbilical Vein Endothelial Cell Migration (MIGHUV) Assay, Area of Scratch Wound after Recovery (AID 2284316)
# In short: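 HUVEC seeded at 9000 cells/well, scratched after 24 h; test chemical added within 30 min, 6-point concentration response in triplicate (0.1% DMSO vehicle). After 24 h wound recovery, cells fixed and Hoechst-stained nuclei in wound area imaged; Cytochalasin D reference control.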
# [8] = VALA_TUBHUV_Antagonist_TubuleLength: VALA Sciences human Umbilical Vein Endothelial Tubule Formation (TUBHUV) Antagonism Assay (AID 2284325)
# In short: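 HUVEC–HDF co-culture (1:3) pre-grown 3 days with 10 ng/ml VEGF, then 3 days with compound plus VEGF. Fixed, nuclear and CD31 stained; total tubule length by imaging versus 0.1% DMSO; suramin 100 uM positive control.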
# [9] = VALA_MIGHUV1_ScratchOnly_CellCount: Viability Assessment in the VALA Sciences human Umbilical Vein Endothelial Cell Migration (MIGHUV) Assay, Scratch Wound Inhibited Recovery (AID 2284327)
# In short: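 HUVEC scratched after 24 h culture, chemical added within 30 min at 6 concentrations in triplicate (0.1% DMSO vehicle). After 24 h recovery, fixed cells were counted by Hoechst nuclear imaging in the wound area.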
# [10] = VALA_MIGHUV1_ScratchOnly_WoundArea: VALA Sciences human Umbilical Vein Endothelial Cell Migration (MIGHUV) Assay, Area of Scratch Wound Inhibited Recovery (AID 2284336)
# In short: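 HUVEC monolayers (9000 cells/well) were scratched after 24 h, dosed within 30 min (six concentrations, triplicate, 0.1% DMSO), allowed 24 h recovery, then fixed. Hoechst-stained nuclei in the wound imaged; cytochalasin D as reference.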
# [11] = VALA_TUBHUV_Agonist_TubuleLength: VALA Sciences human Umbilical Vein Endothelial Tubule Formation (TUBHUV) Agonism Assay (AID 2284337)
# In short: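 HUVEC co-cultured with fibroblasts (1:3) 3 days in 10 ng/ml VEGF, then 3 days with compound plus VEGF; 0.1 % DMSO neutral control. Fixed, nuclear and CD31 stained; tubule length by fluorescence imaging.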
# [12] = VALA_TUBIPS_Agonist_CellCount: Viability Assessment in the VALA Sciences human iPS-derived Endothelial Tubule Formation (TUBIPS) Agonism Assay (AID 2284338)
# [13] = CCTE_Deisenroth_5AR_NBTE_donor: CCTE's 5alpha-reductase NanoBRET Target Engagement Assay […], Deisenroth Lab (AID 2284319; active = hit-call score of the fitted dose curve at least 0.9, where 1 is the maximum; inactive = score below 0.9); conditions: actives raise or lower the signal
# In short: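 Donor NanoLuc luminescence at 460-20 nm is the read-out, serving artifact detection. Transiently expressed SRD5A2-NanoLuc in HEK293T; 5 h total chemical exposure, testosterone tracer added for the final 2 h; fitting bidirectional relative to DMSO baseline.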
# [14] = CCTE_Deisenroth_5AR_NBTE_acceptor: CCTE's 5alpha-reductase NanoBRET Target Engagement Assay - Autofluorescence Screen, Deisenroth Lab (AID 2284321; active = hit-call score of the fitted dose curve at least 0.9, where 1 is the maximum; inactive = score below 0.9;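 note: compound fluorescence in the acceptor channel under 460 nm excitation flags autofluorescence artifacts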); conditions: actives raise or lower the signal
# In short: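 Autofluorescence check: ToxCast chemicals, nominal 100 uM, excitation 460 nm, n=3 runs. Acceptor fluorescence endpoint, bidirectional fit relative to DMSO. Parent assay in HEK293T, 5 h post-dose.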
# IYD (gene 389434) = assay: CCTE_GLTED_hIYD: CCTE's human Iodotyrosine Deiodinase (xIYD) Inhibition Assay, Great Lakes Toxicology and Ecology Division (GLTED) Lab (AID 2284317);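 note: cell-free human IYD enzyme made in baculovirus insect cells; iodide freed from monoiodotyrosine measured by cerium arsenite color change at 420 nm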
# In short: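 Human IYD expressed in a baculovirus-insect cell system was incubated 3 h with monoiodotyrosine and test chemical. Released iodide, separated on Dowex columns, was quantified by the Sandell-Kolthoff reaction at 420 nm; plates were normalized to MNT and DMSO/NaOH controls.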
# [15] = CCTE_Mundy_HCI_iCellGluta_NOG_NeuriteLength: CCTE's Neurite Outgrowth Assay in iCellGluta cells for Neurite Length, Mundy Lab (AID 2284318)
# In short: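 Automated high-content imaging of betaIII-tubulin (Alexa Fluor-488) and Hoechst-stained cells gave neurite length, normalized to the DMSO baseline.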
# [16] = IUF_NPC1_cytotoxicity_72hr: Cytotoxicity Assessment at 72 hours in the Leibniz Research Institute for Environmental Medicine (IUF) Neural Progenitor Cell Proliferation Assay (NPC1) (AID 2284332);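 note: rising LDH signal means more cytotoxicity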
# In short: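 Single human fetal cortex neural progenitor spheres (GW 16-19, 0.25-0.35 mm) in EGF/FGF proliferation medium were exposed to compound for 72 h at 37C without renewal. Medium LDH release was read as resorufin fluorescence and fitted as gain-of-signal.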
# [17] = VALA_TUBIPS_Antagonist_CellCount: Viability Assessment in the VALA Sciences human iPS-derived Endothelial Tubule Formation (TUBIPS) Antagonism Assay (AID 2284335)
# [18] = CCTE_Mundy_HCI_iCellGluta_NOG_NeuronCount: CCTE's Neurite Outgrowth Assay in iCellGluta cells for Neuron Count, Mundy Lab (AID 2284340);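 note: cells fixed about 48 h after compound addition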
# In short: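 Neuron count read by automated high-content imaging of Hoechst 33342 and betaIII-tubulin/Alexa Fluor-488 labelling in human iPSC glutamatergic neurons. Activity fitted relative to DMSO.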
# SRD5A2 (gene 6716) = assay: CCTE_Deisenroth_5AR_NBTE_ratio: CCTE's 5alpha-reductase NanoBRET Target Engagement Assay - Ratio, Deisenroth Lab (AID 2284322; active = hit-call score of the fitted dose curve at least 0.9, where 1 is the maximum; inactive = score below 0.9); conditions: actives raise or lower the signal
# In short: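 Reverse-transfect HEK293T with pNLF1-C-SRD5A2, express 20 h. Pre-incubate cells with chemical 3 h (8-point series, 10 nM - 29.9 uM, duplicate). Add testosterone tracer, 2 h more. Add substrate/inhibitor, read donor and acceptor emission.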
compound,measurement,setting,value
O=C1CCC(N2C(=O)c3ccccc3C2=O)C(=O)N1 (centres undefined),outcome,[1],inactive
same,outcome,[2],inactive
same,outcome,[3],inactive
same,AC50,[4],1.44 µM (active)
NC(=O)NO,outcome,[1],inactive
same,outcome,[2],inactive
same,AC50,[3],64.7 µM (active)
same,outcome,[4],inactive
CC[C@H](C)C(=O)O[C@H]1C[C@@H](C)C=C2C=C[C@H](C)[C@H](CC[C@@H]3C[C@@H](O)CC(=O)O3)[C@H]21,AC50,[2],37.6 µM (active)
same,AC50,[3],2.83 µM (active)
same,AC50,[4],7.97 µM (active)
CCCCCCc1ccc(O)cc1O,outcome,[1],inactive
CC(C)c1cccc(C(C)C)c1N1C(=O)c2ccc(O)cc2C1=O,AC50,[5],85.8 µM (active)
same,AC50,[6],17.4 µM (active) and 53.1 µM (active)
same,AC50,[7],17.8 µM (active) and 74 µM (active)
same,AC50,[8],10.7 µM (active) and 50 µM (active)
same,AC50,[9],11.7 µM (active)
same,AC50,[10],5.98 µM (active) and 22.1 µM (active)
same,AC50,[11],85 µM (active) and 7.58 µM (active)
same,AC50,[12],80.2 µM (active)
Nc1ccc(Nc2ccccc2)cc1,AC50,[13],28.3 µM (active)
same,AC50,[14],31.5 µM (active)
CCOc1cccc(-n2cc(C(=O)N3CCN(c4cc(C(=O)O)c5ccccc5c4)CC3)nc2-c2ccc(C)cc2)c1,AC50,IYD (gene 389434),116 µM (active)
O=P(OC(CCl)CCl)(OC(CCl)CCl)OC(CCl)CCl,outcome,[15],inactive
same,outcome,[16],inactive
same,outcome,[17],inactive
same,outcome,[11],inactive
same,outcome,[12],inactive
same,outcome,[18],inactive
Cn1c(=O)c2c(ncn2C)n(C)c1=O,outcome,[3],inactive
same,outcome,[4],inactive
CCOC(=O)c1ccc(C2CCC(NC[C@H](O)COc3ccc(O)c(NS(C)(=O)=O)c3)CC2)cc1 (some centres undefined),AC50,[13],62.7 µM (active)
same,AC50,[14],50 µM (active)
same,AC50,SRD5A2 (gene 6716),79.2 µM (active)
